Source: PubChem BioAssay AID652136 (The Scripps Research Institute Molecular Screening Center, 2013)
The campaign covered roughly 2,400 compounds. About 1,900 (79%) were called active.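 How the source made its calls: active means inhibition above the mean of all tested compounds plus 3 SD (cut at about 3% in these data); inactive means the rest.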 So high a share suggests a set chosen from earlier hits. Only a sample is shown.

test: StAR reporter signal changes without DAX1, counter-screen for DAX1 inhibitor project, cell-based, luminescence, AF-2 mutant SF-1, transactivation (AID 652136); details: HEK293 StAR-luciferase, SF-1 AF2 mutant, at 6.8 µM, active compounds read high;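 further: 0% = DAX-1 transfected cells with DMSO and 100% = cells without DAX-1 with DMSO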

Row | Compound | inhibition
1 | Cc1cccc(NC(=O)/C=C/c2ccc3c(c2)OCO3)n1 | 6.21% (active)
2 | CCc1ccc(NC(=O)N2CCc3ccccc3C2)cc1 | 2.82% (inactive)
3 | O=C(c1cnn2ccccc12)N1CCc2ccccc21 | 6.23% (active)
4 | NC(=O)CSc1nnc(NC(=O)c2ccc3ccccc3c2)s1 | 7.69% (active)
5 | Cc1ccnc(NC(=O)CNC(=O)c2ccccc2)c1 | 2.35% (inactive)
6 | COc1ccccc1Cc1c(-c2ccc(F)cc2)nc2ccc(C)cn12 | 3.36% (active)
7 | COc1cc(OC)c(C(=O)NNC(=O)c2ccc(NS(=O)(=O)c3cccs3)cc2)cc1OC | -0.43% (inactive)
8 | COc1ccc(/C=C/C(=O)Nc2ccc(C34CC5CC(CC(O)(C5)C3)C4)cc2)cc1OC | -4.01% (inactive)
9 | NS(=O)(=O)c1ccc2nc(NC(=O)C3=COCCO3)sc2c1 | 5.19% (active)
10 | S=C(c1ccc(-c2ccccc2)o1)N1CCCCC1 | 5.47% (active)
11 | O=C(c1cc(-c2cccs2)on1)N1CCCCC1 | 4.85% (active)
12 | O=C(CCc1ccccc1)Nc1ncc([N+](=O)[O-])s1 | 1.92% (inactive)
13 | O=[N+]([O-])c1ccc2oc(-c3cccc(O)c3)nc2c1 | 8.65% (active)
14 | CCCc1cc(C(=O)Nc2ccc(Cl)cn2)cs1 | 6.47% (active)
15 | COc1ccc2nc(-c3ccccn3)ccc2c1 | 5.03% (active)
16 | CCCNC(=O)C1CC(=O)N(c2ccc(OCc3ccccc3)cc2)C1 (stereo unspecified) | 4.36% (active)
17 | O=C(Nc1ccc2ccccc2c1[N+](=O)[O-])c1ccccc1 | 6.14% (active)
18 | O=C(Nc1ccc2c(c1)CCC2)c1ccc(Br)s1 | 5.35% (active)
19 | COc1cc(C2c3cc4c(cc3C(O)C3COC(=O)C23)OCO4)cc(OC)c1OC (stereo unspecified) | -5.65% (inactive)
20 | CC(C)Cc1cc(C(=O)NCCc2ccccc2)no1 | 4.55% (active)
21 | Nc1c(C(=O)Nc2ccc3c(c2)OCCO3)nnn1Cc1ccccc1 | 7.14% (active)
